# gsp agonist: qHTS for Agonist of gsp, the Etiologic Mutation Responsible for Fibrous Dysplasia/McCune-Albright Syndrome: qHTS; gsp mutant cells, cAMP HTRF, 30 min; Potency, µM (series often up to 76.9 µM), without a hit: at the highest dose activation (cAMP increase), usual class: activators; 0.13% of 340,000 active; AID 624287, 2012; active = well fitted activation curve with a large enough effect; inconclusive = small, poorly fitted or top-dose-only effect, or another doubt; inactive = no such curve, though single readings can be large or run the other way; cell line not stated here;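 also: phosphodiesterase inhibitor Ro 20-1724 added with compounds to block cAMP breakdown; potency is read from the fitted curve at half-maximal effect; nearly all actives have a fitted effect of over 60% in size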
#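 Cells stably selected in G418 were plated at 2000/well, grown 16-24 hr, then given compounds in DMSO with the PDE inhibitor […] (300 uM solution added) for 30 min at 37C; cAMP was read by HTRF.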
# gsp antag: qHTS for Antagonists of gsp, the Etiologic Mutation Responsible for Fibrous Dysplasia/McCune-Albright Syndrome: qHTS; gsp-mutant cells, cAMP HTRF, 30 min; Potency, µM (top dose mostly 76.9 µM), inactives show at the top dose activity change, negative = inhibition, hits mostly inhibitors; 0.4% of 340,000 active; calls by dose curve; cell line not stated here;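 also: intracellular cAMP measured with PDE inhibitor Ro 20-1724 present during compound exposure; potency is read from the fitted curve at half-maximal effect; % is scaled to controls: 0 for no effect and ±100 for the full control effect; nearly all actives have a fitted effect of over 65% in size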
#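 Measurement of cellular cAMP by homogeneous time-resolved fluorescence following a 30 min compound exposure at 37C. The PDE inhibitor […] was present throughout; the assay buffer was DPBS with 0.05% BSA and 0.005% Tween 20.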
# RXFP1 ag: qHTS Assay for Agonists of the Relaxin Receptor RXFP1 | Potency, µM (doses to about 57.5 µM), for the others: top-dose activation, actives largely listed as activators | 0.3% of 370,000 active | Relaxin receptor 1 (Homo sapiens), Q9HBX9 | HEK293T-RXFP1 cAMP TR-FRET, 30 min; response scale: percent of porcine relaxin response, buffer zero | AID 2676, 2010; active = well fitted activation curve with a large enough effect; inconclusive = small, poorly fitted or top-dose-only effect; also: potency is read from the fitted curve at half-maximal effect; % is scaled to controls: 0 for no effect and ±100 for the full control effect; nearly all actives have a fitted effect of over 60% in size
# Target sequence (Q9HBX9 whole entry, looked up): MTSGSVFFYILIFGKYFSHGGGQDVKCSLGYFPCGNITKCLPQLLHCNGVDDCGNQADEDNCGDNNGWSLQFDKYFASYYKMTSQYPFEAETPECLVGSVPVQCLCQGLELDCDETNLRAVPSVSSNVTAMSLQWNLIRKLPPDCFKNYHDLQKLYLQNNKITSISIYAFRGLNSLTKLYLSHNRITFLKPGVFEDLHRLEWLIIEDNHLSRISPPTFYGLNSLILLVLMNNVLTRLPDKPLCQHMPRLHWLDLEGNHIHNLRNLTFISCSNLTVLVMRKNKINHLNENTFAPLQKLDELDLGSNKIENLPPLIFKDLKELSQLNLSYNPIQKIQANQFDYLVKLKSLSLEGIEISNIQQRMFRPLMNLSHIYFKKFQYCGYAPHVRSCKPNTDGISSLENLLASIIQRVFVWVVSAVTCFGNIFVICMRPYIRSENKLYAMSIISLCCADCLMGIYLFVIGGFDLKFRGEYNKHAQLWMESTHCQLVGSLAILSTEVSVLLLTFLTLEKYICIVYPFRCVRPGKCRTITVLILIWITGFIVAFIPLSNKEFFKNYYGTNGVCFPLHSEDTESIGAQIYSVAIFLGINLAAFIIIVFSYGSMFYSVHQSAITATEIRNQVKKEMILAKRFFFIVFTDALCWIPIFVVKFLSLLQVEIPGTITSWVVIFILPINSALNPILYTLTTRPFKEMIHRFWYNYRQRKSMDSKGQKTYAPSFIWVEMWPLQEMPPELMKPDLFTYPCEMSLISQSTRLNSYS
#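 Agonist response is measured as cAMP accumulation in an RXFP1-transfected HEK293T line under PDE4 inhibition. Values are scaled between buffer-only and 29 nM porcine relaxin, and EC50s come from standard Hill equation fits.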
# RXFP1 antagonist: qHTS Assay for Antagonists of the Relaxin Receptor RXFP1; AID 1259400, 2018; Relaxin receptor 1 (Homo sapiens), Q9HBX9; HEK293-RXFP1, relaxin-stimulated cAMP HTRF, 30 min; stronger effect = lower value; 0.59% of 350,000 active; activity change, negative = inhibition, % at 57.5 µM;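 active = activity change of -60% or lower, but not beyond a set lower limit; inconclusive = change between -60% and -40%, or beyond the set limit; inactive = change above -40%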; also: % is scaled to controls: 0 for no effect and ±100 for the full control effect
# Starred values were filed as active, the others as inactive; ? = inconclusive; . = no result shown; ! = not confirmed by another sample; [ ] = dose if it differs, or a comment. The list is not random: actives were taken first. Their share in the collection is about 0.9%.
SMILES,gsp agonist,gsp antag,RXFP1 ag,RXFP1 antagonist
O=C(CN1C(=O)c2cccc3cccc(c23)C1=O)NCCN1CCOCC1,?,13%,14µM*,3
CC(=O)c1c(C)[nH]c(C(=O)OCC(=O)Nc2ccc(C)cc2[N+](=O)[O-])c1C,-18%,?,1%,-6
CCc1cc2c(=O)c(-c3ccc4c(c3)OCCO4)coc2cc1OS(C)(=O)=O,-16%[15.4 µM],?,-2%,-84*
O=C(Nc1ccc(Br)cc1)C1CCN(c2ncccn2)CC1,.,.,2%,.
COc1ccc(Cn2c(=O)c3cccnc3n(Cc3cccc(F)c3)c2=O)cc1,.,.,-2%,.
CC(=O)N[C@@H](CCC(N)=O)C(=O)O,.,.,.,-9
C=CC[n+]1c(-c2ccc(C)cc2)csc1Nc1c(C)n(C)n(-c2ccccc2)c1=O,0%[15.4 µM],-6%,4%,?
Cc1ccc(SC(CC(=O)c2ccc(F)cc2)C(=O)O)cc1 (stereo unspecified),-8%[15.4 µM],-16%,5%,-8
COc1ccc(CN2CCc3c(c(=O)n4ncc(C(=O)N5CCN(c6ccccc6OC)CC5)c4n3C)C2)cc1,.,.,4%,-27
O=C(Nc1cccc(F)c1)C1CCN(S(=O)(=O)c2ccc3[nH]c4c(c3c2)CCCCC4)CC1,.,.,1%,-18
COc1ccc(OC)c(NC(=O)COC(=O)c2n[nH]c3ccccc23)c1,-33%,45µM*,1%,-7
O=C(Nc1ccc(O)cc1C(=O)O)c1ccc2c(c1)C(=O)N(Cc1ccco1)C2=O,-13%,32µM*,1%,1
CCOc1ccc(/C(O)=C2/C(=O)C(=O)N(CCCN3CCOCC3)C2c2ccc(C)cc2)cc1C (stereo unspecified),39%,11µM*,27%,-1
COc1cc2ccccc2cc1C(=O)Nc1ccc(C)cc1,5%,32µM*,0%,-16
NC[C@H]1O[C@H](O[C@H]2[C@H](O[C@@H]3O[C@H](CO)[C@@H](O)[C@H]3O)C(O)[C@H](N)C[C@@H]2N)[C@H](N)[C@@H](O)[C@@H]1O (stereo partly specified),.,.,.,0
CCCCc1ccc(NC(=O)Cn2nnc3sc4c(c3c2=O)CCC(C)C4)cc1 (stereo unspecified),.,.,0%,1
CNC(=O)c1c(I)c(NC(=O)CCCCC(=O)Nc2c(I)c(C(=O)O)c(I)c(C(=O)NC)c2I)c(I)c(C(=O)O)c1I,.,.,.,15
CCc1ccc(NC(=O)C2CCN(S(=O)(=O)c3c(C)noc3/C=C/c3cccs3)CC2)cc1,.,.,2%,2
CC1=NN(c2ccccc2)C(=O)/C1=C/C=C/c1ccc(N(C)C)cc1,5%,35µM*,-19%,-21
O=C(Nc1cccc(-c2cnc3ccccc3n2)c1)C1CC(=O)N(c2ccccc2)C1 (stereo unspecified),6%[15.4 µM],?,1%,-73*
COc1ccc(NC(=O)CSc2ccc3nnc(-c4ccccn4)n3n2)cc1OC,?,2%,0%,3
Cc1ccccc1/C=C1\Sc2ccc(C(=O)N3CCN(c4ccccn4)CC3)cc2N(C)C1=O,-53%,?,0%,-5
Cc1ccc(Cl)cc1N1CCN(C(=O)Cn2cnc3nc4c(cc3c2=O)CCCC4)CC1,.,.,3%,-68*
O=C(NNC(=S)Nc1ccccc1)c1cc(-c2cccnc2)nc2ccccc12,1%[15.4 µM],-17%,2%,-61*
O=C(CSc1nc(-c2ccc(F)cc2)[nH]c1-c1ccc(F)cc1)Nc1ccc2c(c1)OCO2,.,.,2%,-60*
SMILES,gsp agonist,gsp antag,RXFP1 ag,RXFP1 antagonist
CCOC(=O)[C@@](C)(N)Cc1ccc(O)c(O)c1,.,.,.,13
COc1ccc(-c2nc(S(=O)(=O)c3ccc(Cl)cc3)c(N3CCCCCC3)o2)cc1,.,.,-1%,4
O=C(CSc1nc2scc(-c3ccccc3)c2c(=O)[nH]1)NC1CCCCC1,.,.,1%,.
CCOc1ccc(NC(=O)Cn2sc3nc(C)cc(C)c3c2=O)cc1,-2%[15.4 µM],-2%,6%,-66*
O=C(CSc1nnc(-c2ccccc2)c(-c2ccccc2)n1)NC1CCCCC1,.,.,6%,-8
O=C(COc1ccccc1[N+](=O)[O-])Nc1ccc(N2CCN(C(=O)c3cccs3)CC2)cc1,1%[15.4 µM],28µM*,0%,-28
Cc1cc(C(=O)NCCN2C(=O)S/C(=C\c3cccs3)C2=O)ccc1[N+](=O)[O-],5%,25µM*,1%,-4
Cn1c(=O)c2sccc2n2c(CCCC(=O)NCCc3ccc(S(N)(=O)=O)cc3)nnc12,52%[15.4 µM],2%,28µM*,20
CC(=O)c1sc(C(C)(C)C)cc1NC(=O)/C=C/C(=O)O,2%,-15%,1%,6
COc1ccc(CCCc2nnc(SCC(=O)Nc3cccc(C)c3)o2)cc1C,.,.,0%,-16
N#C/C(=C\c1cccnc1)C(=O)Nc1cccc2ccccc12,?,10%,-1%,-67*
COc1ccc(CNC(=O)CCCn2nc(C)n3ccnc3c2=O)cc1,?,5%,?,9
Clc1ccc(/C=C/c2nc3ccccc3[nH]2)cc1,-9%,-16%,10%,-2
Cc1ccc(C[C@H](C(=O)O)N2C(=O)c3ccc(C(=O)O)cc3C2=O)c(C)c1,.,.,2%,.
O=C(Oc1ccc(N(C(=O)c2ccncc2)S(=O)(=O)c2ccc(Cl)cc2)cc1)c1ccncc1,-8%,0%,-2%,-4
CC1=C(C(=O)Nc2ccc(C)cc2C)C(c2cccs2)n2nc(SCc3ccccc3Cl)nc2N1 (stereo unspecified),.,.,2%,.
COc1ccc(NC(=O)Cn2c(=O)n(Cc3ccccc3Cl)c(=O)c3cc(OC)c(OC)cc32)cc1OC,.,.,25µM*,.
Cc1cc(C)n(-c2ccc(C(=O)Nc3ccc(C)c(S(=O)(=O)N4CCOCC4)c3)cc2)n1,-1%[15.4 µM],35µM*,-2%,-23
O=C(CCS(=O)(=O)c1nc(-c2cccs2)cc(C(F)(F)F)n1)Nc1ccc(Br)cc1,.,.,14%,-108*
O=C(Nc1ccc(Cl)c(Cl)c1)Oc1ccc(NC(=O)c2ccco2)cc1,-14%,40µM*,-1%,7
COc1ccc(C(=O)COC(=O)c2n[nH]c3ccccc23)c(OC)c1,-4%[15.4 µM],-8%,-1%,-18
Cc1ccc(-c2cc(C(F)(F)F)n3ncc(-c4ccc(Cl)cc4)c3n2)cc1,.,.,5%,-11
O=C1C(=O)N(CCCN2CCOCC2)C(c2ccc(Cl)cc2)/C1=C(\O)c1ccc2c(c1)OCCO2 (stereo unspecified),11µM*,28%,?,29
CCC1(C)Cc2c(sc3nc(SC)[nH]c(=S)c23)CO1 (stereo unspecified),?,-6%,25µM*,8
Oc1ccc(-c2csc(Nc3ccccn3)n2)cc1O,-5%,-5%,-2%,-63*
Cc1cc(N2CCN(C)CC2)nc2ccc(NC(=O)Nc3cccc(Cl)c3)cc12,.,.,-1%,?
CC(C)Oc1ccc(Br)cc1/C=N\NC(N)=S,?,4%,0%,-65*
COc1cnn(-c2ccc(C)cc2)c(=O)c1SCc1ccccc1,?,32µM*,-13%,-6
CCc1nonc1NC(=O)c1oc2ccc(Br)cc2c1C,-22%,10%,25µM*!,-14
O=C(C#Cc1ccccc1)c1ccc([N+](=O)[O-])cc1,7%[15.4 µM],4%,-1%,-61*
